Assay results published in ChEMBL document CHEMBL3988442, “University of Dundee, Small-Polar-MMV Screening Library” (2021).
Out of some 69,000 compounds screened, about 420 (0.61%) showed an effect of 50% or more. This excerpt belongs to a sample that is enriched for strong results.

molecular target: T1, Histidine--tRNA ligase (Leishmania infantum) (UniProt A4I591); assay: Leishmania infantum Histidine tRNA synthetase (LdHisRS); format: functional; set-up: scale not given: in the data most compounds retested in dose-response had high values; settings: 30 µM
T1 sequence (whole entry): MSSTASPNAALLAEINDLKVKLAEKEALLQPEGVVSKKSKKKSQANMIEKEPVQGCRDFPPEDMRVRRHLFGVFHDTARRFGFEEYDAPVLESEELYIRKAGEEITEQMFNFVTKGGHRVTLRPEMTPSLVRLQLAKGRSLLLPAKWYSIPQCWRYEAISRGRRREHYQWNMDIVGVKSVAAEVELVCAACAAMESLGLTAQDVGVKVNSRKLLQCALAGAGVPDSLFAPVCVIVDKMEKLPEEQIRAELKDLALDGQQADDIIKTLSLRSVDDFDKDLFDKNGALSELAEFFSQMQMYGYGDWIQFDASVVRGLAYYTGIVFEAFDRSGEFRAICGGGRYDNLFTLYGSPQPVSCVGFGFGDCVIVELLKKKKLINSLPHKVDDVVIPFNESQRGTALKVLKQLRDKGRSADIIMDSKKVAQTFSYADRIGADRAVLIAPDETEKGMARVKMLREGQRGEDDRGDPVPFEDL

Row | Compound | Percent Effect
1 | Cc1cccc(COC[C@H]2CC[C@H]3[C@H](CCN3C(=O)CC3CC3)O2)n1 | 13.9%
2 | Cn1c(=O)c2c(n3ncnc13)NC(=O)CC2c1ccc(F)cc1 (configuration not stated) | 6.9%
3 | CNC(=O)[C@@H]1[C@@H](c2ccccc2)CN2CCN(Cc3cccs3)C[C@H]12 | 6.12%
4 | COCC1CCN(C(=O)c2cc(-c3ccco3)nc3c(Cl)cccc23)C1 (configuration not stated) | 11.7%
5 | NC(=O)CS(=O)(=O)Cc1csc(-c2ccccc2)n1 | 53%
6 | CN(C)C(=O)CN1C[C@@H]2CC[C@H](C1)N(Cc1cc(F)ccc1F)C2 | 1.91%
7 | CCn1nc(C)c(CN(CCOC)C(=O)c2ccccc2N(C)C)c1C | 21.7%
8 | Cc1ccc(C(=O)N2C[C@@H]3[C@@H](C2)OCC(=O)N3Cc2cccnc2)o1 | 22.1%
9 | COc1ccc(-n2cc(CNC(=O)c3ccc[nH]3)nn2)cc1 | 54.2%
10 | O=C(c1ccco1)N1CCO[C@@H]2CN(c3ccccc3)CC[C@@H]2C1 | 32%
11 | COc1ccc(CN2C[C@@H]3CN(Cc4ccncc4)C[C@@H]3C2=O)cc1 | 13.6%
12 | O=C(c1ccccn1)N1CC[C@H]2[C@H]1CCN2S(=O)(=O)C1CC1 | 14%
13 | O=C1[C@H]2CC[C@H](CN(Cc3ccccc3OC(F)F)C2)N1CC1CC1 | 28.9%
14 | Cc1nc(C(=O)N2CCN(S(C)(=O)=O)[C@@H]3CS(=O)(=O)C[C@@H]32)cs1 | 18.7%
15 | Cn1cc(NC(=O)c2ccccn2)cc(Br)c1=O | 15.4%
16 | Cc1cc(C)cc(N2CCN(Cc3cccc(CCN)c3)CC2=O)c1 | 8.2%
17 | O=C1[C@H]2CN(Cc3ccccc3)C[C@H]2CN1CCN1CCCC1 | 17.3%
18 | Cc1cnccc1NC(=O)CCc1ccsc1 | 9.33%
19 | O=C(NCc1ccco1)[C@H]1CC[C@@H]2[C@@H](CCN2Cc2cccnc2)O1 | 23.3%
20 | COc1ccc(CNC(=O)Nc2ccc(CN3CCOC3=O)cc2)cc1 | 15.2%
21 | O=C(c1ccco1)N1CCO[C@@H]2CN(CC3CC3)CC[C@@H]2C1 | 26%
22 | CC1=C(C#N)C(=O)N(C)C(=O)/C1=C\C1=Cc2ccccc2OC1 | 92.1%
23 | c1cncc(NCCNC2CCSCC2)c1 | 8.57%
24 | Nc1cc(N2CCCC(COc3ccc(F)cc3)C2)nc(N)n1 (configuration not stated) | 24.1%
25 | CCO[C@H]1CC[C@H]2[C@@H]1OCCN2C(=O)COc1ccccc1 | 19.1%
26 | COCCCSc1ccc(NCc2scnc2C)cc1 | 9.09%

Row | Compound | Percent Effect
27 | CC(C)c1cc(N2CCC(N)CC2)n2nccc2n1 | 22.9%
28 | c1cnc(N2CCO[C@H]3CN(CC4CCCC4)C[C@H]32)cn1 | 9.91%
29 | O=C(C1CCC1)N1CCN(Cc2ccc(F)cc2)[C@H]2CS(=O)(=O)C[C@H]21 | 17.8%
30 | CC(NC(=O)N1CCC(c2ccccc2)CC1)c1nncn1C (configuration not stated) | 13.8%
31 | Cc1cccc(CO[C@@H]2CC[C@H]3[C@H]2OCCN3Cc2cc(C)on2)n1 | 22.2%
32 | CCCn1nc2c(cc1=O)CN(Cc1cc(C)no1)CC2 | 69.7%
33 | Cn1ccnc1CC1CCCN(C(=O)Nc2cccn(C)c2=O)C1 (configuration not stated) | 17.3%
34 | Cc1nccn1-c1cccc(C2CCCN(C(=O)c3cc[nH]n3)C2)n1 (configuration not stated) | 17.1%
35 | Cn1cc(NC(=O)NCc2ccsc2)ccc1=O | 126%
36 | CCC[C@@H]1CN(C(=O)c2ccccc2C(C)=O)C[C@H]1N(C)C | 8.57%
37 | Cc1ccc(CN2CC[C@H]3C(=O)N(Cc4cccnc4)CCO[C@H]3C2)o1 | 5.88%
38 | Cc1cccc(C(=O)N2CCN(S(C)(=O)=O)[C@@H]3CS(=O)(=O)C[C@@H]32)n1 | -2.67%
39 | Cc1cc(=O)n(CC(=O)Nc2ccc(Cl)cc2)nc1C | 7.2%
40 | NC(=O)N1CC[C@@H]2O[C@@H](COCC(=O)N3CCCC3)CC[C@@H]21 | 0%
41 | NC[C@H]1CC[C@H](C(NC(=O)C2CC2)c2ccccn2)CC1 (some centres not stated) | 18.8%
42 | COC(=O)c1ccc(OC)c(CN2CCN(CC(C)C)C(=O)C2C)c1 (configuration not stated) | 10.8%
43 | COCC1c2c(cnn2C)CCN1C(=O)c1cscn1 (configuration not stated) | 11.7%
44 | COCCN1C(=O)CO[C@H]2CN(Cc3cccc(OC)c3F)C[C@@H]21 | 8.25%
45 | COCc1nc2cc(NCc3cc[nH]n3)ccc2o1 | 106%
46 | Cc1noc(C)c1CN1CCc2nn(C(C)C)c(=O)cc2C1 | 53%
47 | COc1cncc(-n2nc(C)c(CC(C)=O)c2C)c1 | 34.2%
48 | CC1=C(C#N)C(=O)NC(=O)/C1=C\c1c(C)nn(-c2ccc(C)cc2)c1O | 70.1%
49 | CN1CCN(Cc2nc3c(s2)CCCC3)[C@H]2CS(=O)(=O)C[C@H]21 | 18.3%
50 | COc1ccc(CN2CCCC2)cc1Oc1ccc2c(c1)CC(CN)O2 (configuration not stated) | 25.8%
51 | CS(=O)(=O)N1C[C@@H](NC(=O)c2ccno2)[C@@H]2OCCC[C@@H]21 | -4.54%
52 | COCCN(Cc1ccoc1)C(=O)c1ccccn1 | 16.4%
